# From PubChem BioAssay
# “And” between values parts separate entries of the source, which are not always exact repeats. Identical values can stand only once. The source made the active and inactive calls.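 How the source made its calls, unless noted: active means normalized viability below 100% at a tested concentration; inactive means the rest.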
# Assays:
# [1] = Wnt pathway potentiators raising nuclear beta-catenin – imaging, WNT3A-conditioned medium, mouse C2C12, NPC library, primary screen (AID 1117326; in the data active means nuclear beta-catenin stimulation mostly above about 4.2%, no sharp cut-off; inactive means mostly below about 10%); conditions: stronger effect = higher value
# [2] = stimulators of insulin release from INS-1E, primary screen, cell-based, 5 mM glucose, NPC library (AID 1117329;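 active means compound raises insulin release from rat beta cells at 5 mM glucose, no numeric limit stated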); conditions: rat INS-1E insulin secretion, at 10 µM, stronger effect = higher value
# [3] = growth inhibition of GSK3B-pretreated HCT116 cells – cell-based, CellTiter-Glo, 0.2 to 20 µM (AID 1117336;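 active means compounds lowering colon cancer cell viability after pretreatment blocking the GSK3B kinase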); conditions: HCT116 viability after GSK3B inhibitor, at 20 µM, stronger effect = higher value
# [4] = inhibition of endothelial tube formation, primary screen, imaging, VEGF stimulated, CD31 staining, tube area, NPC library (AID 1117340;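 active means compound that reduces growth-factor-driven endothelial tube area in a mixed cell culture, no cutoff stated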); conditions: VEGF-stimulated ADSC/ECFC co-culture, at 10 µM, stronger effect = higher value
# [5] = GLP1 release stimulators, primary, NCI-H716, NPC library (AID 1117341;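 active means compound raises GLP1 secretion from the human gut endocrine cells, with no numeric limit stated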); conditions: NCI-H716 cells, at 10 µM, stronger effect = higher value
# [6] = HCT116 colon cancer cell growth inhibition, primary screen, CellTiter-Glo luminescence, NPC library (AID 1117342;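 active means compounds that lower survival of HCT116 colon cancer cells in the luminescence readout, no numeric limit stated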); conditions: at 20 µM (top of the series)
# [7] = reduced SW480 viability measured with CellTiter-Glo, NPC library, primary (AID 1117343;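 active means compounds that lower viability of the colon cancer cells in the luminescence readout, with no numeric limit stated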); conditions: CellTiter-Glo luminescence; at 20 µM (top of the series)
# [8] = NPC library primary testing for decreased DLD-1 cell viability via CellTiter-Glo (AID 1117346;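 active means compounds that lower survival of DLD-1 colon cancer cells in the luminescence readout, no cutoff given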); conditions: DLD-1 viability, CellTiter-Glo luminescence; at 20 µM (top of the series)
# [9] = target: 6-phosphogluconate dehydrogenase, decarboxylating (Homo sapiens) (UniProt P52209); experiment: inhibition of human phosphogluconate dehydrogenase – biochemical, recombinant enzyme, NADPH absorbance, primary screen (AID 1159550;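 active means at least 20% inhibition of 6-phosphogluconate dehydrogenase activity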); conditions: recombinant 6PGD, NADPH absorbance 341 nm; at 10 µM; stronger effect = higher value
# Chain of 6-phosphogluconate dehydrogenase, decarboxylating (Homo sapiens) (P52209 whole entry, looked up): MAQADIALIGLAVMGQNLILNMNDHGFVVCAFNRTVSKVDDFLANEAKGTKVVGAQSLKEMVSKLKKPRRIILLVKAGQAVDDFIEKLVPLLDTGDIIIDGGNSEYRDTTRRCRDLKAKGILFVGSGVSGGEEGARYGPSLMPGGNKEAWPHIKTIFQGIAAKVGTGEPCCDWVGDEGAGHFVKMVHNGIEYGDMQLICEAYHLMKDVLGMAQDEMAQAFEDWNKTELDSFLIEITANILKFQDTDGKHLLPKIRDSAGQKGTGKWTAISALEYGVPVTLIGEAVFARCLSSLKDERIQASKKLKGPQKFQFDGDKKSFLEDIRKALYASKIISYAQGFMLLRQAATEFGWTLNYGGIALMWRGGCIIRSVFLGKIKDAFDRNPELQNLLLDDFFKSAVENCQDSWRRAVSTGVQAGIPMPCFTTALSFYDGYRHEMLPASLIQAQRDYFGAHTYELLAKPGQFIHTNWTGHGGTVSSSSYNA
# [10] = modulation of C. elegans fzo-1 (AID 1259413; call rule not given here;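 further: fzo-1 mutant C. elegans worms in liquid wells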); conditions: C. elegans fzo-1 modulator screen, mean read-out; stronger effect = higher value
# [11] = EMT-state selective cytotoxicity in co-culture – imaging, PC-3E GFP, TEM4-18 mCherry, primary screen (AID 1345086;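 active means compounds killing one labelled cell type while sparing the other, by normalised counts and ratio limits, not self-fluorescent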;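 on all read-outs here: cells exposed to compound for 72 h before imaging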;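 on red/green cell ratio (normalised): normalised mesenchymal count divided by normalised epithelial count so high means epithelial killing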); conditions: PC-3E GFP / TEM4-18 mCherry co-culture, imaging cell counts, at 1 µM; for red/green cell ratio (normalised): actives lie on both sides, counts scaled to control wells, 1 = unselective
# [12] = MELAS cybrid and Rieske KO viability enhancers – cell-based, MELAS cybrids, Rieske KO mouse fibroblasts, CellTiter-Glo, primary screen (AID 1508586;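 active means mean z-score across replicates of 1.96 or higher in either the MELAS or the Rieske mutant cell line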;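 further: z relative to plate mean and SD of compound and empty wells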); conditions: low glucose
# [13] = target: NAD(+) hydrolase SARM1 (Homo sapiens) (UniProt Q6SZW1); experiment: blocking NAD cleavage by SARM1 SAM-TIR – cell lysate, NAD-Glo luminescence (AID 1508614;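 active means compound whose remaining NAD level is above about 45 nM, limit read from the data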); conditions: SAM-TIR HEK293T lysate NADase, at 1 µM, stronger effect = higher value
# Chain of NAD(+) hydrolase SARM1 (Homo sapiens) (Q6SZW1 whole entry, looked up, the tested form may be a part): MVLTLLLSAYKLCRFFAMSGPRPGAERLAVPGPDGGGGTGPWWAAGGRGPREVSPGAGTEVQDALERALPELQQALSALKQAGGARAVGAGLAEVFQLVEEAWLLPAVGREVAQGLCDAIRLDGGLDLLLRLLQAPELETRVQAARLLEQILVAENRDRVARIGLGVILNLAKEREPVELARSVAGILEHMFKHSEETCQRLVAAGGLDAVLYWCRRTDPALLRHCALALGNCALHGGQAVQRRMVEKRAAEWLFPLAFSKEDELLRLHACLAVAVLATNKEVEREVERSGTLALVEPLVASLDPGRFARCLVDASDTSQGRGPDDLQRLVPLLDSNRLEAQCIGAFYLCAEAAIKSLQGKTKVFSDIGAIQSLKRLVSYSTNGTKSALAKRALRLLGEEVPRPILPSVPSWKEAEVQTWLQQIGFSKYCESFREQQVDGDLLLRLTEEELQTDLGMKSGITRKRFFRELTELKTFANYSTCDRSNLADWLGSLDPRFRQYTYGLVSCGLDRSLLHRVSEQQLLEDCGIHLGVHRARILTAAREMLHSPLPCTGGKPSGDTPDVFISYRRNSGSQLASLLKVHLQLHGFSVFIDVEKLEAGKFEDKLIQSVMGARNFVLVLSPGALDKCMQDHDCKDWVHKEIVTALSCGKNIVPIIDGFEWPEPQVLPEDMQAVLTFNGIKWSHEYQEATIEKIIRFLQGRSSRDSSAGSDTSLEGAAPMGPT
# [14] = target: Mitogen-activated protein kinase 7 (Homo sapiens) (UniProt Q13164); experiment: Gal4-ERK5 driven luciferase induction – cell-based, HTS, primary screen (AID 1508626;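 active means luciferase signal above three times the same-plate solvent-only control wells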;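 further: luciferase driven by Gal4-ERK5 fusion binding five Gal4 sites before minimal TATA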); conditions: HeLa Gal4-ERK5 transactivation, 18 h, at 5 µM, stronger effect = higher value
# Chain of Mitogen-activated protein kinase 7 (Homo sapiens) (Q13164 whole entry, looked up, the tested form may be a part): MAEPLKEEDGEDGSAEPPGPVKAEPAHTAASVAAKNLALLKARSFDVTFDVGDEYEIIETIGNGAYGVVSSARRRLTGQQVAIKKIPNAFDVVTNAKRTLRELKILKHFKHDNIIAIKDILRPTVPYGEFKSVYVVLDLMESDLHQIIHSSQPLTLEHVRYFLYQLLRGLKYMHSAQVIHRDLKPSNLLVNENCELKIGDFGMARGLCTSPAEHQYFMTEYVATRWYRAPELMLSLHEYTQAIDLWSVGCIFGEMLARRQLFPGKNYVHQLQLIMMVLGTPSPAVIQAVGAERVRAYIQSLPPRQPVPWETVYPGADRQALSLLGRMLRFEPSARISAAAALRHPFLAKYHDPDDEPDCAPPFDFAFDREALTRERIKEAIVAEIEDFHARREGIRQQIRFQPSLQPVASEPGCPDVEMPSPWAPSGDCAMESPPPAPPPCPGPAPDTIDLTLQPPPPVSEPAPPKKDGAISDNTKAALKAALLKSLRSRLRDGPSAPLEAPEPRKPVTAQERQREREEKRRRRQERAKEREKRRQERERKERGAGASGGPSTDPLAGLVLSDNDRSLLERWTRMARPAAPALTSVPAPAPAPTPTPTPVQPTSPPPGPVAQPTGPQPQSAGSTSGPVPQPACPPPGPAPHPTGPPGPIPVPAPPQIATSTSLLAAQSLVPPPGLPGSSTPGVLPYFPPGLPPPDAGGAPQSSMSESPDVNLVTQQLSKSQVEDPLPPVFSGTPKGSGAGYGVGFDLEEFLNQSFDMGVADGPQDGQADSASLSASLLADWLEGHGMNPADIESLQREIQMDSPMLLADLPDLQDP
# [15] = system: F380Y; experiment: BK channel mutant inhibitors and activators – cell-based, U2OS BacMam, thallium flux, beta subunits, selectivity assay, profiling panel (AID 1259406;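 active means thallium flux through the channel raised or lowered by more than 3 SD from vehicle-only wells, actives on both sides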;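 further: initial slope of Thallos dye fluorescence rise after thallium is added; log ratio against the mean of 0.3% DMSO vehicle wells on the same plate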); conditions: U2OS BacMam BK variants, at 30 µM
# [16] = system: F380Y/beta1; experiment: as above; conditions: U2OS BacMam BK variants, at 30 µM
# [17] = system: F380Y/beta2Delta; experiment: as above; conditions: U2OS BacMam BK variants, at 30 µM
# [18] = viability loss with induced miR-34 in A549 – imaging, A549 dox-inducible miR-34, nuclei and caspase counts, primary screen (AID 1347080;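 active means compounds whose cell count with miR-34 switched on is under 0.7 times the count with it off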); conditions: A549 miR-34 inducible, Hoechst nuclei count, 48 h
# [19] = drug combination growth inhibition, ovarian cancer – cell-based, oncology-focused library, rucaparib conditional, profiling panel (AID 1508598); conditions: patient-derived ovarian cancer cells, CellTiter-Glo viability, 144 h, stronger effect = lower value
# [20] = measured here: epithelial PC-3E GFP cell survival
# [21] = measured here: mesenchymal TEM4-18 mCherry cell survival
# [22] = MELAS cybrid survival, CellTiter-Glo 48 h, stronger effect = higher value
# [23] = Rieske KO mouse fibroblast survival, CellTiter-Glo 72 h
smiles,measurement,setting,value
COc1cc2nc(N(C)CCCNC(=O)C3CCCO3)nc(N)c2cc1OC (stereo unspecified),nuclear beta-catenin stimulation,[1]; at 10 µM,1.8% (inactive)
same,nuclear beta-catenin stimulation,"[1]; stimulation, at 2 µM",1.8%
same,insulin secretion stimulation,[2],-0.3% (inactive)
same,viability decrease,[3],-24.4% (inactive)
same,tube area decrease,[4],-4.5% (inactive)
same,GLP1 secretion stimulation,[5],14.6% (inactive)
same,inhibition of viability,[6],21.1% (inactive)
same,viability decrease (inhibition),[7],19.4% (inactive)
same,viability decrease (inhibition),[8],0.1% (inactive)
same,inhibition,[9],0.608% (inactive)
same,mean signal,[10],257 (inactive)
same,red/green cell ratio (normalised),[11],0.93 (inactive)
same,normalised cell number,[11]; [20],1.18
same,normalised cell number,[11]; [21],1.09
same,z-score,[12]; [22],-0.397 (inactive) and -0.012 (inactive)
same,z-score,[12]; [23],0.382 and 0.0438
same,remaining NAD,[13],10 nM (inactive)
same,luciferase signal,[14],28 AU (inactive)
same,log fold change Tl+ flux,[15],0.0271 (inactive)
same,log fold change Tl+ flux,[16],-0.0154 (inactive)
same,log fold change Tl+ flux,[17],0.0311 (inactive)
O=S(=O)(O)CCS,nuclear beta-catenin stimulation,[1]; at 10 µM,1.9% (inactive)
same,nuclear beta-catenin stimulation,"[1]; stimulation, at 2 µM",1.8%
same,insulin secretion stimulation,[2],1.6% (inactive)
same,viability decrease,[3],4.9% (inactive)
same,tube area decrease,[4],11.9% (inactive)
same,GLP1 secretion stimulation,[5],2.6% (inactive)
same,inhibition of viability,[6],-4.57% (inactive)
same,viability decrease (inhibition),[7],-2.4% (inactive)
same,viability decrease (inhibition),[8],-8.8% (inactive)
same,inhibition,[9],6.93% (inactive)
same,mean signal,[10],248 (inactive)
same,red/green cell ratio (normalised),[11],1 (inactive)
same,normalised cell number,[11]; [20],1.08
same,normalised cell number,[11]; [21],1.09
same,fold change,"[18]; stronger effect = lower value, cell number ratio, induced over uninduced",0.934 (inactive) and 0.882 (inactive)
same,fold change,[18]; measured here: relative caspase fold change +Dox/-Dox,3.36 and 0.596 and 4.13
same,cell count,"[18]; measured here: total cells with miR-34 induction, stronger effect = lower value",9790 and 9090 and 11400
same,cell count,[18]; measured here: total cells without miR-34 induction,10500 and 9730 and 12900
same,z-score,[12]; [22],-0.16 (inactive) and 0.426 (inactive)
same,z-score,[12]; [23],0.659 and -0.304
same,remaining NAD,[13],10 nM (inactive)
same,luciferase signal,[14],20 AU (inactive)
same,log fold change Tl+ flux,[15],-0.0468 (inactive)
same,log fold change Tl+ flux,[16],0.0507 (inactive)
same,log fold change Tl+ flux,[17],0.0371 (inactive)
O=c1[nH]cc(F)c(=O)[nH]1,nuclear beta-catenin stimulation,[1]; at 10 µM,6.3% (inactive)
same,nuclear beta-catenin stimulation,"[1]; stimulation, at 2 µM",1.7%
same,insulin secretion stimulation,[2],-3% (inactive)
same,viability decrease,[3],87.4% (active)
same,tube area decrease,[4],56.6% (active)
same,GLP1 secretion stimulation,[5],-0.1% (inactive)
same,inhibition of viability,[6],75.1% (active)
same,viability decrease (inhibition),[7],28.6% (inactive)
same,viability decrease (inhibition),[8],26.6% (inactive)
same,inhibition,[9],-1.95% (inactive)
same,mean signal,[10],262 (inactive)
same,red/green cell ratio (normalised),[11],0.94 (inactive)
same,normalised cell number,[11]; [20],0.82
same,normalised cell number,[11]; [21],0.77
same,z-score,[12]; [22],-0.415 (inactive) and 0.96 (inactive) and 1.17
same,z-score,[12]; [23],0.32 and 1.37 and 2.42
same,viability,"[19]; at 0.000305 µM, OCI-C5x cells, with rucaparib 10 µM, 100% = cells with rucaparib alone",118% (inactive)
same,viability,"[19]; at 0.000305 µM, OCI-C5x cells, without rucaparib",111% (inactive)
same,viability,"[19]; at 0.000305 µM, OCI-P5x cells, with rucaparib 20 µM, 100% = cells with rucaparib alone",113% (inactive)
same,viability,"[19]; at 0.000305 µM, OCI-P5x cells, without rucaparib",111% (inactive)
same,viability,"[19]; at 0.00122 µM, OCI-C5x cells, with rucaparib 10 µM, 100% = cells with rucaparib alone",121% (inactive)
same,viability,"[19]; at 0.00122 µM, OCI-C5x cells, without rucaparib",108% (inactive)
same,viability,"[19]; at 0.00122 µM, OCI-P5x cells, with rucaparib 20 µM, 100% = cells with rucaparib alone",115% (inactive)
same,viability,"[19]; at 0.00122 µM, OCI-P5x cells, without rucaparib",115% (inactive)
same,viability,"[19]; at 0.00488 µM, OCI-C5x cells, with rucaparib 10 µM, 100% = cells with rucaparib alone",115% (inactive)
same,viability,"[19]; at 0.00488 µM, OCI-C5x cells, without rucaparib",115% (inactive)
same,viability,"[19]; at 0.00488 µM, OCI-P5x cells, with rucaparib 20 µM, 100% = cells with rucaparib alone",104% (inactive)
same,viability,"[19]; at 0.00488 µM, OCI-P5x cells, without rucaparib",98.7% (active)
same,viability,"[19]; at 0.0195 µM, OCI-C5x cells, with rucaparib 10 µM, 100% = cells with rucaparib alone",129% (inactive)
same,viability,"[19]; at 0.0195 µM, OCI-C5x cells, without rucaparib",101% (inactive)
